These results are taken from PubChem BioAssay (NCATS).

SMILES strings stand for the structures. Inconclusive results are not listed. The source made the active and inactive calls. The call rests on the fitted dose curve; in most records, active means well fitted cell-killing curve with a large enough effect; inconclusive means small, poorly fitted or top-dose-only effect; inactive means flat fitted curve, though single readings scatter.

The nature of the assay: Cell Viability - LYMP2-002 (AID 977).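 Further: compound exposure lasted 24 h at 37 °C; plate controls were DMSO only for no effect and 92 µM tetraoctylammonium bromide for full effect.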 Particulars: LYMP2-002 lymphoblastoid cell viability, qHTS; series mostly up to 92.2 µM; activity change, negative = cytotoxic: at the top concentration. The text has this: NIH Chemical Genomics Center [NCGC]
NIH Molecular Libraries Screening Centers Network [MLSCN]
National Institutes of Environmental Health Sciences [NIEHS]
National Toxicology Program [NTP]
We have developed a 1536-well cell-based assay for quantitative high throughput screening (qHTS) against a number of cell lines to determine in vitro cytotoxicity of small molecules. This particular assay uses a human lymphoblastoid cell line (LYMP2-002) purchased from Coriell Institute for Medical Research.
NCGC Assay Protocol Summary:
The CellTiter-Glo luminescent cell viability assay (Promega) is a homogeneous method to measure the number of viable cells in culture. The end point readout of this assay is based on quantitation of intracellular ATP, an indicator of metabolic activity, using the luciferase reaction. Luciferase catalyzes the oxidation of beetle Luciferin to oxyluciferin and light in the presence of ATP. The luminescent signal is proportional to amount of ATP present.
Using the CellTiter-Glo luminescent cell viability assay, the amount of cellular ATP was measured in the lymphoblastoid cell line with complete culture medium following compound treatment for 24 hours. The assay was performed in opaque white Kalypsys 1536-well plates. In the screen, tetraoctylammonium bromide was used as positive control. Library compounds were measured for their ability to cause acute toxicity in the cell line, as reflected by a decrease in intracellular ATP levels, in a concentration-dependent manner. […] AC50 values were determined from concentration-response data modeled with the standard Hill equation.
qHTS protocol for CellTiter Glo lymphoblastoid cellular assay
[Step] [Parameter] [Value] [Description]
1. Reagent; 5 uL; 2500 lymphoblastoid cells/well
2. Time; 5 hr; 37 C incubation
4. Controls; 23 nL; Tetraoctylammonium bromide 6.4pM to 92 uM
5. Time; 24 hr; 37 C incubation
6. Reagent; 5 uL; CellTiter Glo reagent
7. Time; 30 min; Room Temperature
8. Detection; Luminescence; Viewlux plate reader
Keywords: cell viability, cytotoxicity, lymphoblastoid cell line, luminescence, NTPHTS, NTPHTS_NCGC, NIEHS, DSSTox, MLSMR, MLSCN, NIH Roadmap, qHTS, NCGC
As to `Nc1c(Cl)cc([N+](=O)[O-])cc1Cl`, the “activity change, negative = cytotoxic” value was 2.2% (inactive).
As to `Nc1ccc(Oc2ccc(N)cc2)cc1`, the “activity change, negative = cytotoxic” value was 9.66% (inactive).
Turning to `Brc1ccc(Oc2ccc(Br)cc2Br)c(Br)c1`, the “activity change, negative = cytotoxic” value is -9.26% (inactive).
In the case of `[O-][Cl+2]([O-])O`, the “activity change, negative = cytotoxic” value is -3.61% (inactive).
Under `Oc1ccc(Cl)c(Cl)c1Cl` stands -3.16% (inactive); under `O=C(O)C(Br)Br`, -3.33% (inactive); under `Cc1ccc2c(C)cccc2c1`, -27.5% (inactive).
For `Cc1coc2c1CCC(C)C2` (stereo not given), the “activity change, negative = cytotoxic” value is -15.5% (inactive).
Under `O=C(Cl)OCc1ccccc1` stands -1.36% (inactive).
In the case of `BrCC(Br)C1CCC(Br)C(Br)C1` (stereo not given) it was -0.849% (inactive); in that of `C=CCBr`, -6.09% (inactive); in that of `CCCCC(CC)COC(=O)c1ccc(C(=O)OCC(CC)CCCC)c(C(=O)OCC(CC)CCCC)c1` (stereo not given), -16.7% (inactive).
With `Nc1cc(Cl)cc(C(=O)O)c1Cl`, the “activity change, negative = cytotoxic” value was -6.05% (inactive).
`ClC(Cl)c1ccccc1`: the “activity change, negative = cytotoxic” value is 8.43% (inactive).
Regarding `FC(Cl)(Cl)Cl`, the “activity change, negative = cytotoxic” value was 5.19% (inactive).
For `CC(C)(C)C(O)(CCc1ccc(Cl)cc1)Cn1cncn1` (stereo not given), the “activity change, negative = cytotoxic” value is -12.7% (inactive).
Regarding `CC1CC(=O)O1` (stereo not given), the “activity change, negative = cytotoxic” value is -8.41% (inactive).
Turning to `Oc1c(Cl)c(Cl)cc(Cl)c1Cl`, the “activity change, negative = cytotoxic” value is 12.1% (inactive).
In the case of `ClC(Br)Br` it was -4.93% (inactive).
In the case of `C=C(C)CCl` it was 2.23% (inactive); in that of `ClCCCCl`, 10% (inactive); in that of `OCCCCO`, -0.228% (inactive).
As for `ClCC(Cl)CCl`, the “activity change, negative = cytotoxic” value is -10.1% (inactive).
Take `Cc1ccc(N)cc1N`: the “activity change, negative = cytotoxic” value is -10% (inactive).
Regarding `Nc1cccc2ccccc12`, the “activity change, negative = cytotoxic” value is -28.2% (inactive).
In the case of `N#CCBr` it was -25.3% (inactive).
Consider `Clc1cccc(Cl)c1Cl`, for which the “activity change, negative = cytotoxic” value was 3.31% (inactive).
With `COC(=O)c1ccccc1N`, the “activity change, negative = cytotoxic” value is -2.9% (inactive).
Turning to `CC(C)[N+](=O)[O-]`, the “activity change, negative = cytotoxic” value was 19% (inactive).
In the case of `Clc1ccc(C(Cl)(Cl)Cl)cc1Cl`, the “activity change, negative = cytotoxic” value was -9.91% (inactive).
Take `C=CC(=O)OC`: the “activity change, negative = cytotoxic” value is 5.64% (inactive).
As for `CN=C=O`, the “activity change, negative = cytotoxic” value is 5.71% (inactive).
As to `O=C(Cc1ccccc1)OCc1ccccc1`, the “activity change, negative = cytotoxic” value is 3.9% (inactive).
In the case of `CCCCC#N`, the “activity change, negative = cytotoxic” value is 5.32% (inactive).
`CN(C)c1ccccc1`: the “activity change, negative = cytotoxic” value was -0.709% (inactive).
Take `CC(C)(COCC1CO1)COCC1CO1` (stereo not given): the “activity change, negative = cytotoxic” value is 1.6% (inactive).
With `O=NN1CCCCC1`, the “activity change, negative = cytotoxic” value is 17.1% (inactive).
Consider `N#C/C(N)=C(/N)C#N`, for which the “activity change, negative = cytotoxic” value was -8.24% (inactive).
Regarding `Clc1ccc(C(c2ccccc2Cl)C(Cl)(Cl)Cl)cc1` (stereo not given), the “activity change, negative = cytotoxic” value was -2.58% (inactive).
Take `CCCN(CCC)c1c([N+](=O)[O-])cc(C(F)(F)F)cc1[N+](=O)[O-]`: the “activity change, negative = cytotoxic” value was 6.03% (inactive).
